Most compounds without a hit are left out; they make up all but 7.9% or so of the library.
HT1080-NT tox: qHTS for induction of synthetic lethality in tumor cells producing 2HG: qHTS for the HT-1080-NT fibrosarcoma cell line. 360,000 tested, 1.6% active. AID 686970, 2013. HT-1080-NT fibrosarcoma viability, CellTiter-Glo ATP luminescence, 48 h. Potency, µM (titrated, usually from 46.1 µM), usual class: cytotoxic;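 note: NT is the 2HG producing partner of a matched IDH1 knockdown line; nearly all actives have a fitted effect of over 55% in size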
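Read-out is CellTiter-Glo luminescence after 10 minutes at room temperature, following 48 hours' compound treatment of HT-1080-NT cells (750 cells/well, RPMI, 5% FBS, 37 degrees C).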
KB-V1 cytotox: qHTS assay for MDR1-selective chemotherapeutics: Primary screen using the drug-selected MDR subline cells KB-V1 | AID 1347076, 2019 | Potency, µM (series often up to 46.1 µM), hits mostly cytotoxic | KB-V1 MDR cells viability, CellTiter-Glo, 72 h | 400,000 tested, 3.4% active; note: nearly all actives have a fitted effect of over 60% in size
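Potencies derive from concentration-effect curves fitted to normalized luminescence (CellTiter-Glo) of KB-V1 cells treated for 72 h at 37 degrees C in phenol-red-free DMEM containing 10% FBS.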
HT1080 IDH1KD tx: qHTS for induction of synthetic lethality in tumor cells producing 2HG: qHTS for the HT-1080-IDH1KD cell line; Potency, µM (top dose mostly 46.1 µM), most hits filed as cytotoxic; HT-1080 IDH1 knockdown viability, ATP luminescence, 48 h; 360,000 tested, 2% active
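Luminescent ATP read-out (CellTiter-Glo, 10 min at room temperature) after 48 h compound exposure at 37 °C gave viability of IDH1-knockdown HT-1080 cells. Activity was normalised to DMSO and cell-free wells, then fitted as concentration-response curves.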
KB-3-1 tox: qHTS assay for MDR1-selective chemotherapeutics: Primary screen using the parental adenocarcinoma cell KB-3-1; AID 1347075, 2019; KB-3-1 viability, CellTiter-Glo ATP luminescence, 72 h; 400,000 tested, 1.4% active; Potency, µM (top dose mostly 46.1 µM), most hits filed as cytotoxic; note: nearly all actives have a fitted effect of over 60% in size
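KB-3-1 parental drug-naive adenocarcinoma cells in DMEM/10% FBS, incubated 72 h at 37 C with pin-transferred compounds across a concentration series. Viability by CellTiter-Glo luminescence; concentration-response curves fitted after normalization.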
SW480 rerep: A quantitative high throughput screen for small molecules that induce DNA re-replication in SW480 colon adenocarcinoma cells | SW480 DNA re-replication, Hoechst DNA content imaging, 48 h | Potency, µM (doses to about 46.1 µM), usual class: activators | 340,000 tested, 1.8% active; note: nearly all actives have a fitted effect of over 55% in size
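Hoechst fluorescence of nuclei (405 nm excitation, 500-530 nm emission) measured by plate-scanning imager after 48 hr compound exposure at 37 C; re-replication scored as increased number of nuclei with elevated intensity.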
MCF10A rereplic: A quantitative high throughput screen for small molecules that induce DNA re-replication in MCF 10a normal breast cells. MCF 10A DNA re-replication, Hoechst nuclear intensity, 48 h. Potency, µM (top dose mostly 46.1 µM), actives largely listed as activators. 350,000 tested, 2.9% active; note: nearly all actives have a fitted effect of over 50% in size
Large screens that a line does not name were inactive. Calls come from the whole dose curve; as a rule, active = well fitted curve in the direction sought with a large enough effect; inconclusive = small, poorly fitted or top-dose-only effect, or another doubt; inactive = no such curve, though single readings can be large; an effect the other way counts as inactive or inconclusive.

Cn1c(C(=O)OCC(=O)NCc2ccco2)cc2sccc21	HT1080 IDH1KD tx inconclusive, SW480 rerep inconclusive
CCN(CC)c1ccc(NS(=O)(=O)c2ccc(-c3cnc(C4CC4)o3)cc2)c(C)c1	none (no result: HT1080-NT tox, HT1080 IDH1KD tx, SW480 rerep, MCF10A rereplic)
COc1ccc(O)c(C(=O)CC(=O)c2ccncc2)c1	KB-V1 cytotox 9.2µM
COc1ccnc(Oc2ccc(F)cc2)c1C(=O)N/C=N/OCc1ccc(Cl)cc1Cl	KB-V1 cytotox inconclusive, SW480 rerep 2.31µM, MCF10A rereplic inconclusive
Cc1ccc(C(=O)Nc2ccc(Cc3ccncc3)cc2)cc1[N+](=O)[O-]	KB-V1 cytotox 5.8µM, KB-3-1 tox inconclusive
COc1cc(OC)cc(C(=O)NC(=S)NCc2ccco2)c1	HT1080-NT tox 18µM, HT1080 IDH1KD tx inconclusive, SW480 rerep inconclusive
Cc1cccc(C(=O)NCC(=O)N2CCN(S(=O)(=O)c3ccc4c(c3)OCCO4)CC2)c1	none
CNS(=O)(=O)c1cccc(C(=O)OCC(=O)N(Cc2ccccc2)C(C)(C)C)c1	none
O=C(Cn1c(-c2ccccc2)c[n+]2ccsc12)c1ccc([N+](=O)[O-])cc1	HT1080-NT tox inconclusive, HT1080 IDH1KD tx inconclusive, KB-3-1 tox 21µM
COc1ccccc1/C=C/C(=O)OCC(=O)NC1CCS(=O)(=O)C1 (stereo unspecified)	none
COc1ccccc1CNC(=O)c1ccc(S(=O)(=O)N2CCCC2)cc1	none
Cc1[nH]c2ccccc2c1C(=O)C(=O)N1CCN(c2cccc(Cl)c2)CC1	HT1080 IDH1KD tx inconclusive, KB-3-1 tox inconclusive, SW480 rerep inconclusive, MCF10A rereplic 20.6µM
Cc1ccc(C(=O)N/C(=C\c2ccc(-c3cccc([N+](=O)[O-])c3)o2)C(=O)NCCCN2CCOCC2)cc1	HT1080-NT tox 18.4µM, KB-V1 cytotox inconclusive, HT1080 IDH1KD tx inconclusive, KB-3-1 tox inconclusive, SW480 rerep inconclusive
Cc1cc(C)n2nc(C(=O)N/N=C/c3c4ccccc4cc4ccccc34)nc2n1	HT1080-NT tox inconclusive, KB-V1 cytotox inconclusive, HT1080 IDH1KD tx inconclusive, SW480 rerep inconclusive, MCF10A rereplic 8.2µM
COc1ccc(-c2csc3ncnc(N4CCN(c5ccccc5O)CC4)c23)cc1	MCF10A rereplic inconclusive
CC1(c2ccccc2)NC(=O)N(CC(=O)N2CCN(S(=O)(=O)c3ccccc3[N+](=O)[O-])CC2)C1=O (stereo unspecified)	none
C=CCn1c(N)c(C(=O)Nc2ccc(C)cc2)sc1=S	KB-V1 cytotox 18µM
Cc1ccc(C(=O)N2CCN(c3ccc(NC(=S)NC(=O)c4cccs4)cc3)CC2)cc1	KB-3-1 tox inconclusive, SW480 rerep 10µM, MCF10A rereplic inconclusive
Cc1cc(C(=O)NNS(=O)(=O)c2cc(C(=O)O)ccc2Cl)c(C)n1-c1ccccc1	none
CC(C)(C)c1ccc(C(=O)N2CCC2(C)C(=O)NCC(F)(F)F)cc1 (stereo unspecified)	none (no result: SW480 rerep, MCF10A rereplic)
CCOc1ccc2nc(N(CCCN(C)C)C(=O)c3ccc(S(=O)(=O)N4CCCC4)cc3)sc2c1	none
CC1Cc2ccccc2N1CC(=O)Nc1cc(S(=O)(=O)N2CCOCC2)ccc1Cl (stereo unspecified)	KB-V1 cytotox inconclusive (no result: SW480 rerep, MCF10A rereplic)
COc1ccc(S(=O)(=O)N2CCN(c3ccccc3)CC2)cc1OC	SW480 rerep inconclusive
COc1cc(-c2nc3cnccn3c2NC(C)(C)CC(C)(C)C)ccc1O	none
COc1ccccc1C(=O)Nc1ccc(S(=O)(=O)N2CCCC2)cc1	KB-V1 cytotox 18µM
Cc1ccccc1N=C1Nc2ccc(Cl)cc2N[C@]12C[C@H]1CCCC(=O)N3CC[C@@H](C2)[C@@H]13	none (no result: HT1080-NT tox, HT1080 IDH1KD tx, SW480 rerep, MCF10A rereplic)
COc1cc(OC)c(NS(=O)(=O)c2ccc(Cl)c(C(=O)OC(C)C(=O)N3CCCC3)c2)cc1Cl (stereo unspecified)	KB-V1 cytotox 2.31µM, HT1080 IDH1KD tx inconclusive, KB-3-1 tox 16.4µM, MCF10A rereplic inconclusive
COc1ccc(C(CCN2CCOCC2)c2c(O)cc(OC)cc2OC)cc1 (stereo unspecified)	SW480 rerep inconclusive
O=C1OCCN1C(=O)[C@H]1[C@H](c2ccc(F)cc2)C(c2cccc(Cl)c2)=NN1c1ccccc1	SW480 rerep 18µM, MCF10A rereplic 0.58µM
CCCCNC(=O)c1ccc(-c2nc(CS(=O)(=O)c3ccc(C)cc3)c(C)o2)cc1	none (no result: HT1080-NT tox, HT1080 IDH1KD tx, SW480 rerep, MCF10A rereplic)
N=c1c(C(=O)NCc2ccccc2)cc2c(=O)n3ccccc3nc2n1CCCN1CCOCC1	KB-3-1 tox inconclusive, SW480 rerep 9.2µM, MCF10A rereplic 3.7µM
COc1cc(-c2cc(OC)c(O)c(OC)c2)cc(OC)c1O	KB-V1 cytotox inconclusive, HT1080 IDH1KD tx inconclusive, KB-3-1 tox inconclusive, SW480 rerep 23µM, MCF10A rereplic inconclusive
CC(C)Oc1ccc(CN2CCc3nc(Nc4ccc5c(c4)OCCO5)ncc3C2)cc1	none (no result: HT1080-NT tox, HT1080 IDH1KD tx, SW480 rerep, MCF10A rereplic)
CC(C)OC(=S)N/C(=N\S(=O)(=O)c1ccccc1)c1ccccc1	HT1080-NT tox 7.1µM, HT1080 IDH1KD tx 8.9µM
CCCCCCN1C=C/C(=C\C=C(C#N)C#N)c2ccccc21	KB-V1 cytotox inconclusive, KB-3-1 tox 16µM
CCCS(=O)(=O)N1CC(=O)N(c2cccc(Cl)c2)C(C)(C(=O)NC2CCCCC2)C1 (stereo unspecified)	none (no result: HT1080-NT tox, HT1080 IDH1KD tx, SW480 rerep, MCF10A rereplic)
CCOC(=O)[C@]12CCCC=C1N(Cc1ccco1)C(=O)[C@H](CC(=O)NCC13CC4CC(CC(C4)C1)C3)C2	HT1080-NT tox inconclusive, KB-V1 cytotox inconclusive, HT1080 IDH1KD tx inconclusive (no result: SW480 rerep, MCF10A rereplic)
CCc1ccc(NC(=O)C(C)Sc2ccc(S(=O)(=O)N3CCN(C)CC3)cn2)cc1 (stereo unspecified)	none
N#Cc1c(N)nc(SCc2ccccn2)c(C#N)c1-c1cccs1	KB-V1 cytotox 2.9µM, HT1080 IDH1KD tx inconclusive, KB-3-1 tox inconclusive
O=C(c1ccco1)N1CCCC(c2nc(-c3ccc(S(=O)(=O)NCc4ccccc4)cc3)no2)C1 (stereo unspecified)	HT1080-NT tox inconclusive, HT1080 IDH1KD tx inconclusive, MCF10A rereplic 18µM
CCOC(=O)c1sc(NC(=O)c2cc(-c3ccc(C)cc3)nc3ccccc23)c(C#N)c1C	HT1080-NT tox 16µM, KB-V1 cytotox 3.3µM, HT1080 IDH1KD tx inconclusive, KB-3-1 tox inconclusive, MCF10A rereplic inconclusive

Screening data (PubChem)
